# Assay results published in PubChem BioAssay.
# A number with no mark means an inactive call. No rule for the calls is given here.
# System: Aerobactin synthetase IucA (Klebsiella pneumoniae hvKP1)
# Test: Biochemical IucA enzyme inhibition primary screen of the Spectrum library (AID 1346200);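 also: 100% = wells without compound and 0% = wells lacking enzyme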
# Conditions: malachite green pyrophosphate, A620, at 8 µM, stronger effect = lower value
row,SMILES,activity remaining
1,CC(=O)Oc1c(-c2ccccc2)oc2c(CC=C(C)C)c3c(c(OC(C)=O)c2c1=O)C=CC(C)(C)O3,98.4%
2,CC(=O)Oc1cc(C)c2c(c1C=O)Oc1c(c(C)c(OC(C)=O)c3c1C(OC(C)=O)OC3=O)OC2=O (configuration not stated),106%
3,CC(C)[C@@H]1CC[C@@H](C)C[C@H]1OC(=O)c1ccccc1,120%
4,C#C[C@]1(O)CCC2C3CCC4=CC(=O)CC[C@@H]4C3CC[C@@]21CC (some centres not stated),123%
5,CC(=O)OCC(=O)[C@@]1(O)CCC2C3CCC4=CC(=O)CC[C@]4(C)[C@@]3(F)[C@@H](O)C[C@@]21C (some centres not stated),91.4%
6,CCCC(=O)O[C@]1(C(=O)CO)CCC2[C@@H]3CCC4=CC(=O)CC[C@]4(C)C3[C@@H](O)C[C@@]21C (some centres not stated),79%
7,C=CCCCCCCCCCCCC(O)CC(O)COC(C)=O (configuration not stated) (tested in a mixture with another compound),81.7%
8,CC(=O)c1ccc2c(c1)N(CCCN(C)C)c1ccccc1S2,104%
9,N[C@@H](Cc1cc(I)c(Oc2ccc(O)c(I)c2)c(I)c1)C(=O)O,125%
10,CC(=O)Nc1ccc(OC(=O)c2ccccc2O)cc1,101%
11,C[C@]12CCC3C(CC[C@H]4C[C@H](OS(=O)(=O)O)CC[C@]34C)C1CCC2=O (some centres not stated),102%
12,CC(=O)O[C@H]1C[C@@H](OC(C)=O)C(C)(C)C2C[C@@H](O)[C@]3(C)C(CC[C@@]4(C)[C@H](c5ccoc5)OC(=O)[C@H]5O[C@]543)[C@]21C (some centres not stated),94.5%
13,Cc1ncc([N+](=O)[O-])n1CC(C)O (configuration not stated),112%
14,CCN(CC)CCNC(=O)c1cc(Br)c(N)cc1OC,109%
15,CCC(CCC(C)[C@H]1CCC2C3CC=C4C[C@@H](O)CC[C@]4(C)C3CC[C@@]21C)C(C)C (some centres not stated),114%
16,CC(N)C12CC3CC(CC(C3)C1)C2 (configuration not stated),115%

row,SMILES,activity remaining
1,COc1ccc(NS(=O)(=O)c2ccc(N)cc2)nn1,111%
2,COC(=O)[C@@H]1OC(=O)C2OC23[C@@]1(C)CCC1[C@]2(C)C(C[C@@H](O)[C@]13C)C(C)(C)[C@H](OC(C)=O)C[C@@H]2OC(C)=O (some centres not stated),96.4%
3,Cc1cc(NS(=O)(=O)c2ccc(N)cc2)no1,110%
4,CC(C)NCC(O)c1ccc2ccccc2c1 (configuration not stated),102%
5,C[C@H]1O[C@@H](O[C@H]2[C@@H](O)C[C@H](O[C@H]3[C@@H](O)C[C@H](O[C@H]4CC[C@]5(C)C6C[C@@H](O)[C@]7(C)[C@@H](C8=CC(=O)OC8)CC[C@]7(O)C6CC[C@@H]5C4)O[C@@H]3C)O[C@@H]2C)C[C@H](O)[C@@H]1O (some centres not stated),118%
6,CC(C)=CCC/C(C)=C/CC/C(C)=C/CC/C(C)=C/CC/C(C)=C/CC/C(C)=C/CC/C(C)=C/CC/C(C)=C/CC/C(C)=C/CO,105%
7,COC(=O)c1c(C)cc(O)cc1O,89.5%
8,C=C(NC(=O)C(=C)NC(=O)c1csc(C2=NC3c4csc(n4)C4NC(=O)c5csc(n5)C(C(C)(O)C(C)O)NC(=O)C5CSC(=N5)C(=CC)NC(=O)C(C(C)O)NC(=O)c5csc(n5)C3(CC2)NC(=O)C(C)NC(=O)C(=C)NC(=O)C(C)NC(=O)C(C(C)CC)NC2C=Cc3c(C(C)O)cc(nc3C2O)C(=O)OC4C)n1)C(N)=O (configuration not stated),121%
9,CC1(C)O[C@H]2[C@H](O)C[C@](O)(C(N)=O)C[C@H]2O1,109%
10,COc1ccc2c(c1)CCC1C2CCC2(C)C1C[C@@H](O)C2O (some centres not stated),114%
11,COc1ccc(-c2oc3cc(OC)c(OC)c(OC)c3c(=O)c2OC)cc1,115%
12,COc1ccc2c(=O)c(CC(=O)O)coc2c1,117%
13,CN[C@@H]1C(OC2[C@H](O[C@H]3[C@H](O)[C@@H](O)[C@H](N=C(N)N)[C@@H](O)[C@@H]3N=C(N)N)OC(C)[C@]2(O)CO)OC(CO)C(O)C1O (some centres not stated),111%
14,CCC(/C=C/[C@@H](C)[C@H]1CCC2C3CC=C4C[C@@H](O)CC[C@]4(C)C3CC[C@@]21C)C(C)C (some centres not stated),101%
15,Oc1cc(O)c2c(c1)O[C@H](c1cc(O)c(O)c(O)c1)[C@H](O)C2,116%
16,CC(C)CCCC(C)[C@H]1CCC2C3CC=C4C[C@@H](O)CC[C@]4(C)C3CC[C@@]21C (some centres not stated),117%
